# Activity calls are given as the source filed them.
# Key:
# [1] = binders of probe aFSTL3 on microarray, primary screen, stem cell growth factor project, biochemical, small-molecule microarray, fluorescence 635/667 (AID 1064); conditions: higher = more signal;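 also: measures binding of the biotinylated anti-FSTL3 antibody to printed compounds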
# [2] = binders from COS7 lysate, DM2A8 probe, primary screen, torsin A project, cell lysate, small-molecule microarray, fluorescence 635/667 (AID 1065); conditions: higher = more signal, COS7 lysate expressing mutant human TOR1A
# [3] = binders of probe aFGF2 on microarray, primary screen, stem cell growth factor project, biochemical, small-molecule microarray, fluorescence 635/667 (AID 1067); conditions: higher = more signal;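 also: measures binding of biotinylated aFGF2 protein to printed compounds on slides; z-score merges feature fluorescence and signal-to-noise across triplicate slides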
# [4] = binders of probe aFGF10 on microarray, primary screen, stem cell growth factor project, biochemical, small-molecule microarray, fluorescence 635/667 (AID 1071); conditions: higher = more signal;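 also: score merges 667 nm spot intensity and signal to noise from triplicate slides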
# [5] = molecular target: Neurogenic locus notch homolog protein 2 (Homo sapiens) (UniProt Q04721); experiment: Notch2 binders on small-molecule microarrays, primary screen, biochemical, small-molecule microarray, 635 nm fluorescence, stem cell growth factors (AID 1073); conditions: Notch2 binding, higher = more signal
# Sequence of Neurogenic locus notch homolog protein 2 (Homo sapiens) (Q04721 whole entry, looked up, canonical isoform): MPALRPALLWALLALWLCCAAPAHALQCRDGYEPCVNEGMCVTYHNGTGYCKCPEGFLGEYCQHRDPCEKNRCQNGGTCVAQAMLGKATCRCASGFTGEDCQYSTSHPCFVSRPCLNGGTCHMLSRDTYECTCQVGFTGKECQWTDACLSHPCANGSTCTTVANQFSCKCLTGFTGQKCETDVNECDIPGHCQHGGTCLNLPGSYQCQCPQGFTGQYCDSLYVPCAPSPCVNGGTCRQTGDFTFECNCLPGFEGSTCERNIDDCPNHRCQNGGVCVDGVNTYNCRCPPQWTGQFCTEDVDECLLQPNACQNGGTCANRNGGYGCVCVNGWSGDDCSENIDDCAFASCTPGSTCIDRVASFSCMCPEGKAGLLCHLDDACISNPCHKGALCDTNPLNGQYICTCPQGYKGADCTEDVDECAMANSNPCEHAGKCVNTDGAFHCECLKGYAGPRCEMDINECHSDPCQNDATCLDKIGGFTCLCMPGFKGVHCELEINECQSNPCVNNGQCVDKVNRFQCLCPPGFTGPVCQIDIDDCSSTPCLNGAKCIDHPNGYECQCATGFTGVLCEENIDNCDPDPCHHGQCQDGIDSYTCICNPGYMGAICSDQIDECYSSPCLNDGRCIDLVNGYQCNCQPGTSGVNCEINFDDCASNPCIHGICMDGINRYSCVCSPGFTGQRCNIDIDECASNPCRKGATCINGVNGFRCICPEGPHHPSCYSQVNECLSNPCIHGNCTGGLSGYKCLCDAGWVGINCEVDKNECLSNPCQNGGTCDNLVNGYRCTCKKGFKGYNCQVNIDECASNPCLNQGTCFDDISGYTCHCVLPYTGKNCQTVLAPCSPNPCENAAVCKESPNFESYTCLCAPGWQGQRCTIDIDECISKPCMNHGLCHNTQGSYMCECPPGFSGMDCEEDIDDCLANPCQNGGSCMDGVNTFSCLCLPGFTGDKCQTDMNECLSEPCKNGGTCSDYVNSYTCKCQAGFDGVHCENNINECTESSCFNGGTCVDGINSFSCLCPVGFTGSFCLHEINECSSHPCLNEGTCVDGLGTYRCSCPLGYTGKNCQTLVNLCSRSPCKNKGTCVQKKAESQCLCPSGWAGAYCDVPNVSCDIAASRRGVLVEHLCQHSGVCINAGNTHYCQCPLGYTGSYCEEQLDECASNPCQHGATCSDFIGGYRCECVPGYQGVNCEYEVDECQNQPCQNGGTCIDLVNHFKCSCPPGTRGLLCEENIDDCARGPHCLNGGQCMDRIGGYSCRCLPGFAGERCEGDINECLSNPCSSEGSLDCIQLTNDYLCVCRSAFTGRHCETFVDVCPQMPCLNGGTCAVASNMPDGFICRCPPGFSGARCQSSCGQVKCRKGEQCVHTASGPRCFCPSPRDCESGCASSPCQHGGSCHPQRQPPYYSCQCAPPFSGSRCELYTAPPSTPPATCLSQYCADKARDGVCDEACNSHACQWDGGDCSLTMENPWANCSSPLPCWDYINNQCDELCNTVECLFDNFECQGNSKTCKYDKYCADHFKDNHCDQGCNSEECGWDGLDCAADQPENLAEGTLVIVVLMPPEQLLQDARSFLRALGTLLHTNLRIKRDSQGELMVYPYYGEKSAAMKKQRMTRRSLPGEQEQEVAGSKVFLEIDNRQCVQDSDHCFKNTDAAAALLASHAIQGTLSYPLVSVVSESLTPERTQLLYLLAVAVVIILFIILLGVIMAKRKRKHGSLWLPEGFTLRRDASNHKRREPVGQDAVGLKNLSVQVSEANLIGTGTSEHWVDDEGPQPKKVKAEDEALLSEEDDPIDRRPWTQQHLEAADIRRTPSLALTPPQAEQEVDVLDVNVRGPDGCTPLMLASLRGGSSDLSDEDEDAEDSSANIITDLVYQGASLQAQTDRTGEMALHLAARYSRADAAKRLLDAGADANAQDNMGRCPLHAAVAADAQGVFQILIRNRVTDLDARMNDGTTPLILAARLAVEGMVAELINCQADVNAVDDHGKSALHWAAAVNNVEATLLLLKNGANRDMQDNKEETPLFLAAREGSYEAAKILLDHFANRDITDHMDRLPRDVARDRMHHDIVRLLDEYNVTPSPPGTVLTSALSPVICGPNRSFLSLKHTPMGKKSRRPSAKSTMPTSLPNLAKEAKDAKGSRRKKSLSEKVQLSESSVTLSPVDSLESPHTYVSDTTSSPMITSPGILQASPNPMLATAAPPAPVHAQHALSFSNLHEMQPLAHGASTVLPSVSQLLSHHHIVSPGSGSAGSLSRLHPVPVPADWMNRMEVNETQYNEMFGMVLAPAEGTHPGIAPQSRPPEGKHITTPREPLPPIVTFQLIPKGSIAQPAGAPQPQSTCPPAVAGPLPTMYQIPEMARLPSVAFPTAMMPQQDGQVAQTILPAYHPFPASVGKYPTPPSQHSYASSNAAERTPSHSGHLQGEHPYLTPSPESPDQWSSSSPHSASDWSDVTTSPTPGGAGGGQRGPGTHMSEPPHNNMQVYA
# [6] = molecular target: Pro-neuregulin-1, membrane-bound isoform (Homo sapiens) (UniProt Q02297); experiment: NRG1 binders on small-molecule microarrays, primary screen, psychiatric disease protein project, biochemical, small-molecule microarray, fluorescence 635/667 (AID 1075); conditions: NRG1 binding, 635 nm fluorescence, higher = more signal;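 also: score combines 667 nm spot fluorescence with signal to noise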
# Sequence of Pro-neuregulin-1, membrane-bound isoform (Homo sapiens) (Q02297 whole entry, looked up, the tested form may be a part, canonical isoform): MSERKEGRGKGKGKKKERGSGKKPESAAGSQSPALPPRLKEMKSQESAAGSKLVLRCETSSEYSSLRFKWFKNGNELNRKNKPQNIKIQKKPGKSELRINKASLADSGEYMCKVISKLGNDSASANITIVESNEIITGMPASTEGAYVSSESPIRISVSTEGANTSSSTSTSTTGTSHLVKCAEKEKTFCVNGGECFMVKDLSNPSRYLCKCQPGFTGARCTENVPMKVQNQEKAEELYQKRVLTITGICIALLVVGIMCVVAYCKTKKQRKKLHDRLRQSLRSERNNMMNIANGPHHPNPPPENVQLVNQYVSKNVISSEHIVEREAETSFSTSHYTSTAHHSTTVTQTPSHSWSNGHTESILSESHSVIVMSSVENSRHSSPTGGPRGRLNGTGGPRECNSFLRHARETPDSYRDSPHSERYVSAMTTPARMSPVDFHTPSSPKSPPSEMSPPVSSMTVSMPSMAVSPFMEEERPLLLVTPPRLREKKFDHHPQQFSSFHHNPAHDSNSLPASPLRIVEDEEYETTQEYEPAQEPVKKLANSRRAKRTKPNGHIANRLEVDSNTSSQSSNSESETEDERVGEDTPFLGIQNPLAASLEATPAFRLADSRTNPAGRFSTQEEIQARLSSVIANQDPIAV
# [7] = test system: Neuregulin-1 EGF-like domain; experiment: binders of neuregulin-1 EGF-like domain, primary screen, biochemical, small-molecule microarray, 635 nm fluorescence (AID 1081); conditions: small-molecule microarray binding, higher = more signal;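 also: binding of the protein to compounds printed on small-molecule microarray slides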
# [8] = FRG1 promoter luciferase signal modulators, primary screen, FRG1 inhibition for FSHD, cell-based, C2C12 myotubes, firefly/Renilla luciferase, luminescence (AID 1084); conditions: higher = more signal, called active from +8 up or from −8 down
# [9] = binders of probe aFST on microarray, primary screen, stem cell growth factor project, biochemical, small-molecule microarray, fluorescence 635/667 (AID 1086); conditions: higher = more signal;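 also: score merges 667 nm fluorescence with signal-to-noise of each printed compound spot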
# [10] = binders of probe aHhip on microarray, primary screen, stem cell growth factor project, biochemical, small-molecule microarray, fluorescence 635/667 (AID 1087); conditions: higher = more signal;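 also: score merges spot fluorescence at 667nm with spot signal to noise ratio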
SMILES,composite z-score [1],composite z-score [2],composite z-score [3],composite z-score [4],composite z-score [5],composite z-score [6],composite z-score [7],z-score [8],composite z-score [9],composite z-score [10]
O=C1N[C@@H](Cc2ccccc2)C(=O)N2[C@@H]1C[C@@H](C(=O)O)[C@H]2c1cccc(OCCO)c1,0.0693,0.571,0.0127,0.801,0.399,1.54,1.38,9.18 (active),0.166,-0.0237
N#Cc1ccc(NN2C(C(O)C(c3ccccc3)c3ccccc3)C=CC3C(=O)N(c4ccccc4)C(=O)C32)cc1 (stereo not given),0.223,0.135,-0.0462,0.952,1.65,1.77,1.15,-0.621 (inactive),1.93,0.0585
CN1C=C(C(=O)OCCS(C)(=O)=O)C(C(=O)OCCS(C)(=O)=O)=CC(c2ccc(CO)cc2)=CC1C1CC1 (stereo not given),-0.0965,0.528,-0.0824,0.0351,-0.0701,1,1.27,0.849 (inactive),-0.0993,-0.0994
CCCC[C@H]1OB(O)C[C@H]2C1=C(COC)Cn1c(=O)n(-c3ccccc3)c(=O)n12,-0.516,0.107,-0.157,0.392,0.325,-0.19,0.484,0.103 (inactive),0.199,-0.236
CN(C)CCCC[C@@H]1NC(=O)[C@@H]2C[C@H](C(=O)NCCCCCCN)[C@H](c3cccc(OCCO)c3)N2C1=O,1.58,2.15,0.044,0.973,1.57,2.24,1.42,0.0194 (inactive),0.88,-0.103
O=C1OCCC/C=C\[C@H]2OC34C=CCN(Cc5ccccc5)C(=O)[C@H]3N(CCCO)C(=O)[C@@H]4C12 (stereo not given in full),0.985,2.29,-0.145,-0.458,-1.15,0.822,0.703,0.308 (inactive),-0.572,-0.0994
CC(C)C(=C=CC[C@@H](O)c1ccc(OCCO)cc1)C[C@@H](O)COCc1ccccc1,-0.342,0.3,-0.085,-0.376,-0.0534,-0.849,0.449,-1.74 (inactive),-0.0716,-0.0994
C[N+](C)(C)CCCCNC(=O)[C@@H]1C[C@@H]2C(=O)N[C@@H](Cc3ccccc3)C(=O)N2[C@@H]1c1cccc(OCCO)c1,0.241,-0.108,-0.147,0.394,-0.39,1.01,1.14,1.51 (inactive),-0.253,-0.195
O=C(NCCN1CCOCC1)[C@@H]1c2ccccc2C(=O)N(C2CCCCC2)[C@H]1c1ccc(CO)cc1,0.64,-0.324,-0.0616,-0.413,-0.194,0.96,0.872,-0.658 (inactive),0.106,-0.271
C=CCC(OC(C)=O)[C@@H]1[C@@H](N(Cc2ccc(-c3cccc(C(F)(F)F)c3)o2)C(=O)c2ccc(C)cc2)c2cc(OCCCO)ccc2N1C(=O)Cc1ccc2ccccc2c1 (stereo not given in full),0.0498,-0.752,-0.102,0.205,-0.564,-0.326,-0.513,-0.201 (inactive),0.0714,-0.134
O=C1C2C=CC(C(O)Cc3ccccc3)N(n3cnnc3)C2C(=O)N1Cc1ccccc1 (stereo not given),0.442,-0.0532,0.038,0.426,1.43,0.489,0.984,0.793 (inactive),0.307,-0.186
O=C1N(Cc2ccccc2)c2ccccc2[C@@H]2OC(c3ccc(OCCCO)cc3)=N[C@]12CCS(=O)(=O)c1ccccc1,0.625,0.206,0.0111,-0.23,0.888,1.03,1.28,-2.27 (inactive),1.15,-0.253
Cc1nc2cc(Br)ccc2c(=O)o1,-0.296,-0.185,-0.158,0.497,1.1,0.226,0.861,0.845 (inactive),1.04,0.0383
C=C(C)[C@@H]1CC=C(C(O)C2C=CC3C(=O)N(C)C(=O)C3N2Nc2ccccc2)CC1 (stereo not given in full),0.301,0.122,-0.0216,0.394,1.27,0.624,0.928,0.283 (inactive),0.577,0.176
CN1C(=O)C2C=CC(C(O)c3ccco3)N(Nc3ccccc3)C2C1=O (stereo not given),0.034,0.438,0.0772,0.321,1.06,1.51,1.28,0.0122 (inactive),-0.104,-0.0581
Cc1ccccc1C(O)C1C=CC2C(=O)N(c3ccccc3)C(=O)C2N1Nc1ccc(C(C)C)cc1 (stereo not given),-0.0476,-0.0455,0.0536,0.82,1.5,1.27,0.592,-0.729 (inactive),1.41,0.142
COCCOC(=O)N1C(=O)[C@@]2(c3cc(C#CC4(O)CCCCCC4)ccc31)[C@H](c1ccccc1OCCO)N1[C@H](c3ccccc3)[C@H](c3ccccc3)OC(=O)[C@H]1[C@@H]2C(=O)N1CCN(c2ncccn2)CC1,-0.383,0.604,-0.0425,0.801,1.08,1.15,1.26,-0.422 (inactive),0.484,-0.134

SMILES,composite z-score [1],composite z-score [2],composite z-score [3],composite z-score [4],composite z-score [5],composite z-score [6],composite z-score [7],z-score [8],composite z-score [9],composite z-score [10]
COCCOC(=O)N1C(=O)[C@@]2(c3cc(C#CCNC(N)=O)ccc31)[C@H](C(=O)Nc1nc3ccccc3s1)[C@H]1C(=O)O[C@H](c3ccccc3)[C@H](c3ccccc3)N1[C@@H]2c1ccc(OCCO)cc1,1.02,0.103,0.0346,1.05,0.486,0.357,0.331,6.33 (inactive),0.84,-0.226
CCCCN1CC=CC23O[C@@H]4C=CCCOC(=O)C4[C@H]2C(=O)N(CCCCCCO)[C@@H]3C1=O (stereo not given in full),-0.206,-0.596,-0.246,-0.309,-1.1,1.2,1.41,0.357 (inactive),-0.422,-0.7
CC1CC/C=C\[C@H]2OC34C=CCN(C(C)(C)C)C(=O)[C@H]3N(C(C)CO)C(=O)[C@@H]4C2C(=O)O1 (stereo not given in full),0.101,-0.702,-0.128,-0.414,-1.04,-0.486,0.061,-0.486 (inactive),-0.39,-0.0296
CC(C)N1C(=O)c2ccccc2[C@](C)(C(=O)NCCN2CCOCC2)[C@@H]1c1ccc(CO)cc1,0.755,0.779,-0.104,-1.08,-0.879,1.76,0.728,0.185 (inactive),-0.527,-0.306
C=CCN1C(=O)[C@]2(O[C@H](CCn3cc([C@H](O)c4ccccc4)nn3)[C@@H]([Si](C)(C)c3ccc(OC)cc3)[C@@H]2C)c2ccccc21,0.202,-0.602,-0.0894,-0.264,-0.439,0.093,-0.0113,-0.356 (inactive),-0.366,-0.264
COCCOC(=O)N1C(=O)[C@@]2(c3cc(C#CCC(C(=O)OC)C(=O)OC)ccc31)[C@H](C(=O)Nc1nc3ccccc3s1)[C@H]1C(=O)O[C@H](c3ccccc3)[C@H](c3ccccc3)N1[C@@H]2c1ccccc1OCCO,0.0949,0.684,0.0821,0.807,1.49,1.48,1.24,2.19 (inactive),0.0716,0.0873
[N-]=[N+]=Nc1ccccc1[C@H]1OC(c2ccc(OCCCO)cc2)=N[C@@]1(CCS(=O)(=O)c1ccccc1)C(N)=O,1.5,0.449,0.0797,1.07,0.742,0.9,1.34,3.44 (inactive),1.04,0.111
NCCCCCNC(=O)[C@@H]1C[C@@H]2C(=O)N[C@@H](Cc3ccccc3)C(=O)N2[C@@H]1c1ccc(O)cc1,0.266,0.0499,0.0257,0.507,1.12,1.05,1.24,0.227 (inactive),0.918,-0.175
COc1cc2c(cc1OC)CN(C(=O)[C@H]1[C@@H]3C(=O)O[C@@H](c4ccccc4)[C@@H](c4ccccc4)N3[C@@H](c3ccc(O)cc3)[C@]13C(=O)Nc1ccc(C#CCCO)cc13)CC2,0.0257,0.322,-0.0659,0.519,0.0774,1.63,1.28,-0.845 (inactive),-0.0227,-0.125
C=C(CCCC)C(=O)CC[C@@H](OC(=O)c1ccccc1-c1ccccc1C(=O)O)c1ccc(OCCO)cc1,-0.281,0.358,-0.128,0.826,-0.278,0.529,0.562,-0.109 (inactive),0.135,0.011
COc1ccc([Si](C)(C)[C@H]2[C@H](CCO)O[C@@]3(C(=O)N(Cc4ccc(N(C=O)c5ccccc5)cc4)c4ccccc43)[C@@H]2C)cc1,-0.151,-0.177,-0.0602,0.143,-0.285,0.799,0.606,-4.11 (inactive),-0.267,-0.249
CC(C)N1C(=O)[C@@]2(Cc3ccccc31)c1ccccc1C(=O)N(Cc1ccccc1Cl)[C@H]2c1ccc(CO)cc1,-0.0423,-0.149,-0.177,-0.272,-0.791,-0.371,0.0118,-0.426 (inactive),-0.377,-0.319
O=C(N1CCCCC1)[C@]1(Cc2ccccc2)N=C(c2ccc(OCCCO)cc2)O[C@@H]1c1ccccc1,0.542,0.0149,-0.0183,0.541,1.51,1.03,0.884,-0.636 (inactive),0.979,0.289
COc1ccc(CCNC(=O)[C@@]2(Sc3ccc(C)cc3)CC(=O)N(C3Cc4ccccc4C3)[C@@H]2c2ccc(CO)cc2I)cc1,0.538,0.0778,-0.0558,-0.183,-0.813,1.54,0.948,-0.518 (inactive),0.0627,0.0854
O=C1[C@@]23C=C(Br)[C@H](C[C@@H]2CCOC3)[C@@]12CO2,-0.655,0.113,-0.103,0.283,0.306,-0.213,-0.1,-0.413 (inactive),-0.0444,0.0373
O=C1C[C@@](C(=O)NCCN2CCOCC2)(c2ccc([N+](=O)[O-])cc2)[C@@H](c2ccc(CO)cc2I)N1CC12CC3CC(CC(C3)C1)C2,-0.168,0.47,0.0232,0.569,0.926,1.64,1.37,-2.84 (inactive),0.45,0.192
